Measurements as given in PubChem BioAssay (NCATS).
Results filed as inconclusive are left out. Activity calls are given as the source filed them. Unless noted, calls follow the shape of the dose curve; as a rule, active = well fitted curve in the direction sought with a large enough effect; inconclusive = small, poorly fitted or top-dose-only effect, or another doubt; inactive = no such curve, though single readings can be large; an effect the other way counts as inactive or inconclusive.

Legend:
[1] = AP1 Signaling Pathway (AID 357; active = well fitted curve in either direction with a large enough effect, not every such curve was filed as active;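 also: ME-180 reporter cells stimulated with EGF at its EC50 level; % is scaled to controls: 0 for no effect and ±100 for the full control effect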); conditions: ME-180 AP-1-bla reporter, EGF-induced, beta-lactamase ratio, 5 h; at 38 µM (top of the series)
How it was run: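 Cells are seeded overnight, exposed to compound titrations and an EC50 level of EGF for 5 hours at 37 °C, then loaded with CCF4 dye for 2.5 hours. Beta-lactamase activity under the AP-1 element is read as a blue/green ratio.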

[2] = target: Cytochrome P450 1A2 (Homo sapiens) (UniProt P05177); assay: p450-cyp1a2 (AID 410; calls by dose curve; also: potency is read from the fitted curve at half-maximal effect)
Chain of Cytochrome P450 1A2 (Homo sapiens) (P05177 whole entry, looked up): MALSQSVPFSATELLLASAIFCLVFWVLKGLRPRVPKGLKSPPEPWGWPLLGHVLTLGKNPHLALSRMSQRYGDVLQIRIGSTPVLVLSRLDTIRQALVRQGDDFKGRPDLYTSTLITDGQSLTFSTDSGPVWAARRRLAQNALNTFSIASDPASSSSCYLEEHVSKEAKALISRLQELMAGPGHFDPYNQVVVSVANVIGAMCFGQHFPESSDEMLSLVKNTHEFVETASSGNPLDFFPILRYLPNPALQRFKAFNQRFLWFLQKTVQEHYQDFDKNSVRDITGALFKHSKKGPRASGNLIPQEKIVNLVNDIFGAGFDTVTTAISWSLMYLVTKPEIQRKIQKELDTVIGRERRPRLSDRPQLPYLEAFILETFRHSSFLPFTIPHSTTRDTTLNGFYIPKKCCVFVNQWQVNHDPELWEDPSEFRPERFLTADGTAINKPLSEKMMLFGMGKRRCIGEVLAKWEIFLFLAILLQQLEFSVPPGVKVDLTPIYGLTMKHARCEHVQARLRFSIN
How it was run: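 Luminescent readout of luciferin formed from Luciferin-ME by human CYP1A2; data normalized against complete inhibition by 57 uM furafylline. Enzyme 20nM, substrate 100uM at Km, 100mM KPO4 buffer, 60 min reaction at room temperature.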

[3] = NFAT Signaling Pathway (AID 444; active = well fitted curve in either direction with a large enough effect, not every such curve was filed as active;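 also: carbachol stimulus at about its EC50 of 1 µM final; % is scaled to controls: 0 for no effect and ±100 for the full control effect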); conditions: Jurkat NFAT-bla M1, carbachol, beta-lactamase ratio, 5 h; at 38 µM (top of the series)
How it was run: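 Jurkat cells carrying an NFAT-driven β-lactamase reporter and co-transfected muscarinic M1 receptor were treated with compound plus carbachol (1 uM final, an EC50 level) for 5 h at 37 °C. CCF4 loading followed for 1 h at RT; 460/530 nm ratio gave %activity.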

[4] = Stat Signaling Pathway (AID 446; active = well fitted curve in either direction with a large enough effect, not every such curve was filed as active;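 also: ME-180 cervical cancer cells given 40 pM IL-6 alongside compound; SIE-controlled beta-lactamase reporter measured as 460/530 nm FRET emission ratio; % is scaled to controls: 0 for no effect and ±100 for the full control effect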); conditions: ME-180 SIE beta-lactamase reporter, IL-6 stimulated, 5 h; at 38 µM (top of the series)
How it was run: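 Screening format detects activators and inhibitors alike: ME-180 SIE-bla cells stimulated at 40 pM IL-6 for 5 hrs with compound, then dual-emission beta-lactamase read at 405 nm excitation.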

[5] = target: Glucocorticoid receptor (Homo sapiens) (UniProt P04150); assay: GR-GFP Redistribution (AID 450;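 active = compounds whose dose series gives a full or clear partial fitted curve of increased nuclear translocation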; also: potency is read from the fitted curve at half-maximal effect); conditions: U2OS GR-GFP nuclear translocation, laser cytometry, 2 h
Chain of Glucocorticoid receptor (Homo sapiens) (P04150 whole entry, looked up, the tested form may be a part): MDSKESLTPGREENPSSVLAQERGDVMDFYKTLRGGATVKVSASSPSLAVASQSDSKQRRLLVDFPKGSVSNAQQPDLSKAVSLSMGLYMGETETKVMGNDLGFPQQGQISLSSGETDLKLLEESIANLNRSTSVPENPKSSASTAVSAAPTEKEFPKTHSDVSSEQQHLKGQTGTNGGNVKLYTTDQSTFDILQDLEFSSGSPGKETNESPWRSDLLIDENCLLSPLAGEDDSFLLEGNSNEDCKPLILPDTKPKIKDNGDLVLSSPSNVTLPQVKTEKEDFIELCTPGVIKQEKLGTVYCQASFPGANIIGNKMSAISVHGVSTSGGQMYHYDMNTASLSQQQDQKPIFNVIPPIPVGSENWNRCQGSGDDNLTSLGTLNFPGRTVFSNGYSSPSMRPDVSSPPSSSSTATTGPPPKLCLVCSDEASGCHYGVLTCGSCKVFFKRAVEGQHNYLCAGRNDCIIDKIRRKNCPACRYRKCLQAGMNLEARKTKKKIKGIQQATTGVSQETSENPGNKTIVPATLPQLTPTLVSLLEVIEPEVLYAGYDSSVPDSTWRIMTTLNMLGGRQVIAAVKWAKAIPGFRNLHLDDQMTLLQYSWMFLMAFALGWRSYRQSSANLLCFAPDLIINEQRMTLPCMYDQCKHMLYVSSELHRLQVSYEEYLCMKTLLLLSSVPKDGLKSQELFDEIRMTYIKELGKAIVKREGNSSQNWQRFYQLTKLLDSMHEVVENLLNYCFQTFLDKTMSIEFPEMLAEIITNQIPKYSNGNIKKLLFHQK

[6] = target: Glucocorticoid receptor (Homo sapiens) (UniProt P04150); assay: GR-EFC Redistribution (AID 451; calls by dose curve; also: potency is read from the fitted curve at half-maximal effect); conditions: CHO-K1 GR-EFC translocation, beta-gal luminescence, 2 h
How it was run: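 CHO-K1 cells stably expressing nuclear-localized β-gal enzyme acceptor and GR fused C-terminally to the enzyme donor fragment; ligand-driven nuclear translocation restores β-gal by complementation. Compounds titrated up to 46 uM final, 2 h at 37 °C; luminescence read.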

[7] = target: Mitogen-activated protein kinase 10 (Mus musculus) (UniProt Q61831); assay: JNK3 AlphaScreen Assay (AID 530; active = well fitted curve in either direction with a large enough effect, not every such curve was filed as active;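 also: kinase came from lysate of stimulated human HepG2 cells; signal reports phosphorylation of biotinylated GST-cJun 1-79 at Ser73 with 10 µM ATP; % is scaled to controls: 0 for no effect and ±100 for the full control effect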)
How it was run: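 Inhibitors reduce antibody binding to phosphorylated biotin-cJun, lowering AlphaScreen luminescence. Lysates from HepG2 cells pre-activated by IL-1beta plus TNF-alpha supplied JNK3; compounds were titrated.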

[8] = target: 3',5'-cyclic-AMP phosphodiesterase 4B (Homo sapiens) (UniProt Q07343); assay: qHTS Assay for Inhibitors of PDE-IV (AID 607; active = well fitted activation curve with a large enough effect in the main read-out, with a control signal flat, not every such curve was filed as active; also: % of control where 0% means no effect)
Chain of 3',5'-cyclic-AMP phosphodiesterase 4B (Homo sapiens) (Q07343 whole entry, looked up): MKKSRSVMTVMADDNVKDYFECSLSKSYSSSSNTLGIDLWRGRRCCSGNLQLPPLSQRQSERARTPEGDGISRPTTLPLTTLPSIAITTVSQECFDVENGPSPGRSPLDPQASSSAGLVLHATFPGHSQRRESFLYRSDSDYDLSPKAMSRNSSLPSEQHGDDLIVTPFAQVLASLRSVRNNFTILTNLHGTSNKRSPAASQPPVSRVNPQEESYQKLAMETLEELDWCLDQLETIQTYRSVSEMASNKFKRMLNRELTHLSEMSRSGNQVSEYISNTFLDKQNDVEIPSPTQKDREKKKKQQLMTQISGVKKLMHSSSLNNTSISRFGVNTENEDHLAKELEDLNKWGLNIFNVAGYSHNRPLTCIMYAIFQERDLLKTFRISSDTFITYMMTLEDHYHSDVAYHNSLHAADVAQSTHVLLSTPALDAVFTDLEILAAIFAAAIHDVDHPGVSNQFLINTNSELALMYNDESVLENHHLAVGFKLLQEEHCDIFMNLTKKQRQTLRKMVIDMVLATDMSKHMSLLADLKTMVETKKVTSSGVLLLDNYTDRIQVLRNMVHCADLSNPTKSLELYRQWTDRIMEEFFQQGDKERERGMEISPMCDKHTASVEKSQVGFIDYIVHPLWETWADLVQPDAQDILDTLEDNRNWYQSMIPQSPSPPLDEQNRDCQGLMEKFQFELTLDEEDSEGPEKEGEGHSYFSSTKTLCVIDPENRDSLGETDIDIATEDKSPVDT
How it was run: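 The readout is membrane depolarisation from a cAMP-sensing CNG channel, detected with a potential dye at ex 535/em 590. Cells were HEK293-derived (endogenous PDE-IV) at 1000 cells/well, titrated up to 22.9 uM final.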

[9] = target: Guanine nucleotide-binding protein G(i) subunit alpha-1 (Homo sapiens) (UniProt P63096); assay: qHTS Assay for Inhibitors of RGS12 GoLoco Motif Activity (Green Fluorophore) (AID 879);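 also: 0% = labeled peptide with Gαi1 and full inhibition = labeled peptide alone without protein; negative values mean loss of peptide binding seen as reduced polarization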
How it was run: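 Fluorescence polarization assay: 50 nM Gαi1 with 10 nM FITC-labeled RGS12 GoLoco peptide in 10 mM Tris pH 7.5, 150 mM NaCl, 0.1 mM GDP, 0.05% NP40, 10 min at room temperature with compound.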

[10] = target: Cytochrome P450 3A4 (Homo sapiens) (UniProt P08684); assay: qHTS Assay for Activators of Cytochrome P450 3A4 (AID 885); also: nearly all actives have a fitted effect of over 65% in size
Chain of Cytochrome P450 3A4 (Homo sapiens) (P08684 whole entry, looked up): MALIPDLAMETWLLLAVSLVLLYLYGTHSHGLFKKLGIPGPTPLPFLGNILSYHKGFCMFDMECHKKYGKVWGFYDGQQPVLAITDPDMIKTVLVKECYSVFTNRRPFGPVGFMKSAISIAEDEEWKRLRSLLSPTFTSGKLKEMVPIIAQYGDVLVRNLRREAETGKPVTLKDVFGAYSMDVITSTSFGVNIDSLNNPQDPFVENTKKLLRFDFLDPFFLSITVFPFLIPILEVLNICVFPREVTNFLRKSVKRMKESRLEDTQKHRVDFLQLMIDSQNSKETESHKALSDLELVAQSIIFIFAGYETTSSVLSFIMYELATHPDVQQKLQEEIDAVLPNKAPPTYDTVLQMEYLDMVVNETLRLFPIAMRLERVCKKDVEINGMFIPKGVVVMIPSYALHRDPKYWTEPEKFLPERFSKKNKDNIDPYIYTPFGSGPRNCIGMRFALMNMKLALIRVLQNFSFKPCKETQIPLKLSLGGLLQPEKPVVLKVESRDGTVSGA
How it was run: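 Steps: enzyme/substrate mix dispensed; compound added, 10 min RT; NADPH regeneration solution added, 60 min RT; luciferin detection buffer stops reaction; 20 min later luminescence measured.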

[11] = qHTS Assay for Identification of Small Molecule Agonists for Thrombopoietin (TPO) Signaling Pathway (AID 917); also: % is scaled to controls: 0 for no effect and ±100 for the full control effect
How it was run: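 IL-3-dependent murine pro-B Ba/F3 cells, stably transfected with human TPO receptor and GpIIb-promoter luciferase, are incubated 24 hrs at 37 C with test compound and 26 pM TPO; luciferase signal is read after 10 min at room temperature.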

[12] = target: Muscarinic acetylcholine receptor M1 (Rattus norvegicus) (UniProt P08482); assay: qHTS Assay for Antagonists of Acetylcholine Muscarinic M1 Receptor: Kinetic Measurement of Intracellular Calcium Response (AID 943);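 also: Fluo-4 calcium signal as peak divided by basal fluorescence over 4 min; nearly all actives have a fitted effect of over 75% in size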
Chain of Muscarinic acetylcholine receptor M1 (Rattus norvegicus) (P08482 whole entry, looked up): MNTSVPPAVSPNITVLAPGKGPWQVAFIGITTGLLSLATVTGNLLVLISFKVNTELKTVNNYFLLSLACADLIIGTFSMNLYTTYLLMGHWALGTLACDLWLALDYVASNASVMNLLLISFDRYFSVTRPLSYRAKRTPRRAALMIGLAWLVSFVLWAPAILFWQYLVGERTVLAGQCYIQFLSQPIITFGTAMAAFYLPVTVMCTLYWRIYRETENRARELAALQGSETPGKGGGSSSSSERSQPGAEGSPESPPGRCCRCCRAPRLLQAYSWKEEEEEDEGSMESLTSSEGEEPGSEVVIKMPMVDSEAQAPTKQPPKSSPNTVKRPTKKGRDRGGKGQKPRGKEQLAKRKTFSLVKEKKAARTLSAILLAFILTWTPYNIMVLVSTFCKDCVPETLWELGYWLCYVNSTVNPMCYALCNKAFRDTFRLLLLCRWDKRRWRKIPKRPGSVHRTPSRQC
How it was run: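 Rat M1-CHO cells, 2000/well, overnight → Fluo-4 no-wash dye with probenecid, 1 h 37C → compound 10 min, room temp → basal read 6 s → carbachol EC80 (100 nM) → 4 min kinetic read; peak/basal.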

[13] = target: Muscarinic acetylcholine receptor M1 (Rattus norvegicus) (UniProt P08482); assay: qHTS Assay for Antagonists of Acetylcholine Muscarinic M1 Receptor: Measurement of IP-One Response (AID 944); also: nearly all actives have a fitted effect of over 75% in size
How it was run: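 M1-CHO (rat), 2000 cells/well, overnight recovery; cpd 10 min; carbachol EC80 (200 nM), 30 min, HEPES buffer + 50 mM LiCl pH 7.4; IP-One HTRF, Ex 337, Em 620/665 nm.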

[14] = target: Pyruvate kinase (Leishmania mexicana) (UniProt Q27686); assay: qHTS Validation Assay for Inhibitors of Leishmania Mexicana Pyruvate Kinase (AID 945);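 also: 0% = DMSO only neutral control wells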
How it was run: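 Luminescent ATP detection (PKLight) after a 1 h room-temperature reaction of 0.2 nM LmPYK E451W mutant with 0.5 mM PEP and 0.1 mM ADP at pH 7.2. Activity is normalized to DMSO-only control wells.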

[15] = target: Pyruvate kinase PKM (Homo sapiens) (UniProt P14618); assay: qHTS Assay for Activators of Human Muscle Pyruvate Kinase (AID 954; active = well fitted curve in the direction sought with a large enough effect, not every such curve was filed as active;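 also: 0% = uninhibited enzyme and -100% = no enzyme or full thiadiazolimine inhibition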)
Chain of Pyruvate kinase PKM (Homo sapiens) (P14618 whole entry, looked up): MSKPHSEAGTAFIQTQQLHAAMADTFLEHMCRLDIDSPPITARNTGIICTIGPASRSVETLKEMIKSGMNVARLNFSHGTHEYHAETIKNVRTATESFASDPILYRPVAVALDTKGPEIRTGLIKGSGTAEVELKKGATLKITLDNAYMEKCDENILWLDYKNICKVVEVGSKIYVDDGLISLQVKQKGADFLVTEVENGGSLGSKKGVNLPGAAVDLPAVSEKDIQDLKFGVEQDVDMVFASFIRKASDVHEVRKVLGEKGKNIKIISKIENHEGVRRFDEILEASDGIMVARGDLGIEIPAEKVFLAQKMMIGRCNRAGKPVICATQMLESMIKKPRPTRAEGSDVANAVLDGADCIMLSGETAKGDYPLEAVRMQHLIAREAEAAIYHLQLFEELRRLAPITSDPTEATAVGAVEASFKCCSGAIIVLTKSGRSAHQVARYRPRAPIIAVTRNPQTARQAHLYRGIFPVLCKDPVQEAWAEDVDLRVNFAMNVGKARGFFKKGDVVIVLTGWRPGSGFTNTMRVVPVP
How it was run: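 Reaction: 0.1 nM purified PKM2 with 0.5 mM phosphoenolpyruvate and 0.1 mM ADP, room temperature, 1 h. Readout: luciferase-based ATP luminescence after stop reagent. Activators judged against a 0.3 nM enzyme column.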

[16] = target: Alpha-galactosidase A (Homo sapiens) (UniProt P06280); assay: Counterscreen for Glucocerebrosidase Inhibitors: qHTS Assay for Human alpha-Galactosidase at pH 4.5 (AID 992); also: 0% is about no effect
How it was run: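 Concentration-response curves (0.7 nM to 77 uM final) were modeled with the Hill equation to give AC50. Reactions: 2 nM enzyme, 80 uM fluorogenic alpha-galactoside, pH 4.5 citric acid buffer, 20 min, room temperature.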

[17] = target: alpha-glucosidase (Oryza sativa, rice) (UniProt Q653V4); assay: Counterscreen for Glucocerebrosidase Inhibitors: qHTS Assay for Rice alpha-Glucosidase at pH 5.0 (AID 997);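 also: 0% = full activity with enzyme and -100% = basal without enzyme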
How it was run: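 Rice alpha-glucosidase (4 nM final) with 400 uM 4-methylumbelliferyl-alpha-D-glucopyranoside in citrate buffer pH 5.0, 20 min at room temperature, stopped at pH 10; fluorescence 365/440 nm, compounds 0.7 nM–77 uM, AC50 from Hill fits.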

[18] = qHTS Assay for Lipid Storage Modulators (AID 1519; calls by dose curve); conditions: Drosophila S3 cells, BODIPY lipid droplet/cell ratio, laser cytometry, cells loaded with oleic acid
How it was run: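 Cells seeded at 5,000 per well were treated with compounds over a concentration series and loaded with oleic acid (400 uM, as added). Lipid droplet fluorescence (488 nm excitation, 500-530 nm channel) was read by laser-scanning cytometry and normalized to 20 uM Triacsin C.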

[19] = target: DNA repair nuclease/redox regulator APEX1 (Homo sapiens) (UniProt P27695); assay: qHTS Validation Assay for Inhibitors of the Human Apurinic/apyrimidinic Endonuclease 1 (APE1) (AID 1705)
How it was run: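 Substrate: 50 nM final fluorophore/quencher THF-abasic duplex. Enzyme preincubated with compounds 15 min, RT. Progress derived from fluorescence difference, third minus first kinetic read.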

[20] = Counterscreen for APE1 Inhibitors: Fluorescent Dye Displacement Validation Assay (AID 1707);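 also: plate controls were ThO with dsDNA and no compound for no effect and ThO without dsDNA for full effect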
How it was run: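 Assay buffer: Tris-HCl pH7.5 with 50mM NaCl, 2 mM MgCl2, 0.01% Tween-20. Dye 250 nM, duplex 50 nM final. Readout: decrease in ThO endpoint fluorescence, 480 nm excitation, 540 nm emission.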

[21] = qHTS for differential inhibitors of proliferation of Plasmodium falciparum line GB4 (AID 1816); conditions: Potency: Plasmodium falciparum GB4 proliferation inhibition;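 also: parasite growth measured after 72 h incubation; 0% = vehicle DMSO and -100% = reference inhibitor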
[22] = qHTS for differential inhibitors of proliferation of Plasmodium falciparum line 3D7 (AID 1876);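 also: parasite growth measured after three days of culture; 0% = vehicle wells and -100% = reference inhibitor wells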
[23] = qHTS for differential inhibitors of proliferation of Plasmodium falciparum line D10 (AID 1877);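 also: parasites grown with compound for 72 h before DNA staining; plate controls were vehicle wells for no effect and reference inhibitor wells for full effect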
[24] = qHTS for differential inhibitors of proliferation of Plasmodium falciparum line Dd2 (AID 1882); conditions: Potency: Plasmodium falciparum Dd2 proliferation inhibition;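 also: plate controls were DMSO vehicle for no effect and 0.29 µM artemisinin for full effect; nearly all actives have a fitted effect of over 65% in size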
How it was run: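 Dd2-infected erythrocytes (0.3% parasitemia, 2.5% hematocrit final) incubated with compound 72 h at 37 C, 5% CO2; lysed with saponin/Triton buffer containing SYBR Green I, incubated overnight in the dark, then read by fluorescence (485/535 nm). Normalized to 0.29 uM artemisinin and DMSO.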

[25] = qHTS for differential inhibitors of proliferation of Plasmodium falciparum line HB3 (AID 1886); conditions: Potency: Plasmodium falciparum HB3 proliferation inhibition;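 also: parasites grown with compound for 72 h before SYBR Green readout; plate controls were vehicle for no effect and reference inhibitor for full effect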
[26] = target: Ferritin light chain (Equus caballus) (UniProt P02791); assay: qHTS Validation Assay for Identification of Novel General Anesthetics (AID 2323); also: % is scaled to controls: 0 for no effect and ±100 for the full control effect
How it was run: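 Normalized fluorescence response, scaled between free 1-AMA and 1-AMA/apoferritin complex, fitted to a four-parameter Hill equation for concentration-effect values. Binding mix: 10 uM horse-spleen apoferritin, 50% saturated 1-AMA in PBS; read 380/535 nm after 10 min.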

[27] = target: ATP-dependent DNA helicase Q1 (Homo sapiens) (UniProt P46063); assay: qHTS Validation Assay for Inhibitors of RecQ-Like Dna Helicase 1 (RECQ1) (AID 2353);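 also: plate controls were DMSO vehicle for no effect and enzyme-free control for full effect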
Chain of ATP-dependent DNA helicase Q1 (Homo sapiens) (P46063 whole entry, looked up): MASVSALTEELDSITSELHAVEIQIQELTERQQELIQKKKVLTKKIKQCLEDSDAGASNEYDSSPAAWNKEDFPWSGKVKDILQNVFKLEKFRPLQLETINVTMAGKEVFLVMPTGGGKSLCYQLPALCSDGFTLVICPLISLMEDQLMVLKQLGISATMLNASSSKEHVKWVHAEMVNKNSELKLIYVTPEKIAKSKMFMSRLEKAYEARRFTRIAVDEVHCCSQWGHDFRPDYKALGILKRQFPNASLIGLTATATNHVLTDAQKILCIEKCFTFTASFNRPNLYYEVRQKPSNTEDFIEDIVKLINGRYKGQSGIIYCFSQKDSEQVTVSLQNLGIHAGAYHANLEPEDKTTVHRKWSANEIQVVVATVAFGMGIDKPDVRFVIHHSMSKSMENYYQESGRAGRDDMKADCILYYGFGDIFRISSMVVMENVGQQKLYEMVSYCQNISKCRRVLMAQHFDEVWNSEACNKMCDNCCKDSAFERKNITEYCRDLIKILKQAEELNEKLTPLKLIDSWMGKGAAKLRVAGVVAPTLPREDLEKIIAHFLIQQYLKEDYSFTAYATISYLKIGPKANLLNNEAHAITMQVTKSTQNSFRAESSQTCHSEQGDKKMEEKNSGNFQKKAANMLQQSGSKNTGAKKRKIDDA
How it was run: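 50 nM RECQ1T1 preincubated 15 min with compound in Tris pH 8.0 buffer with MgCl2, DTT, Tween-20 and 2.5 ug/ml poly(dI-dC); started with 200 nM TAMRA/BHQ-2 forked duplex and 2 mM ATP. Unwinding read as fluorescence (525/598 nm), two reads 2 h apart.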

[28] = Quantitative high throughput screen for delayed death inhibitors of the malarial parasite plastid, 96 hour incubation (AID 488745);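 also: luciferase-expressing P. falciparum in erythrocytes at 2% hematocrit and 0.1% parasitemia; % is scaled to controls: 0 for no effect and ±100 for the full control effect; nearly all actives have a fitted effect of over 70% in size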
How it was run: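 Infected erythrocytes were added to compound in Albumax-supplemented RPMI 1640 at 0.1% parasitemia and 2% hematocrit (final), incubated 96 h at 37 C under 5% CO2, then luciferase reagent was added and luminescence measured.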

[29] = Quantitative high throughput screen for delayed death inhibitors of the malarial parasite plastid, 48 hour incubation (AID 488752); also: % is scaled to controls: 0 for no effect and ±100 for the full control effect; nearly all actives have a fitted effect of over 65% in size
How it was run: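 Readout is firefly luciferase luminescence from a reporter integrated into the parasite genome, with lower signal taken as inhibited growth. Infected red cells (0.1% parasitemia, 2% hematocrit final) are cultured with compound for one 48 h cycle at 37 C.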

[30] = target: M-phase phosphoprotein 8 (Homo sapiens) (UniProt Q99549); assay: qHTS Validation Assay for Inhibitors for MPP8 Chromodomain Interactions with Methylated Histone Tails (AID 488949);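 also: 50 nM MPP8 with 50 nM peptide preformed then compounds added for 30 min; AlphaScreen signal from MPP8 chromodomain bound to biotinylated H3K9me3 peptide; top concentration of the series differs between compounds; % is scaled to controls: 0 for no effect and ±100 for the full control effect; nearly all actives have a fitted effect of over 55% in size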
How it was run: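 Chemiluminescent proximity assay: histidine-tag capture via nickel acceptor beads, biotin peptide via streptavidin donor beads. Protein and peptide each at 50 nM, pH 7.4, with 30 min incubations at room temperature for complex formation, compound exposure and bead binding.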

[31] = target: Transient receptor potential cation channel subfamily V member 1 (Homo sapiens) (UniProt Q8NER1); assay: HTS Assay for Compounds that Act as Enhancers of the Vanilloid Receptor 1 (AID 488979); also: 0% is about no effect
How it was run: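 TRPV1-expressing cells loaded with Fluo-8 calcium dye; compounds added and calcium influx read kinetically for 3 min (agonist phase), then capsaicin at EC20 added and read 2 min more for enhancement. Fluorescence ex 480/em 520 nm.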

[32] = target: Thyrotropin receptor (Homo sapiens) (UniProt P16473); assay: qHTS Assay for Antagonists of the Thyroid Stimulating Hormone Receptor (AID 488980); also: 0% is about no effect
Chain of Thyrotropin receptor (Homo sapiens) (P16473 whole entry, looked up): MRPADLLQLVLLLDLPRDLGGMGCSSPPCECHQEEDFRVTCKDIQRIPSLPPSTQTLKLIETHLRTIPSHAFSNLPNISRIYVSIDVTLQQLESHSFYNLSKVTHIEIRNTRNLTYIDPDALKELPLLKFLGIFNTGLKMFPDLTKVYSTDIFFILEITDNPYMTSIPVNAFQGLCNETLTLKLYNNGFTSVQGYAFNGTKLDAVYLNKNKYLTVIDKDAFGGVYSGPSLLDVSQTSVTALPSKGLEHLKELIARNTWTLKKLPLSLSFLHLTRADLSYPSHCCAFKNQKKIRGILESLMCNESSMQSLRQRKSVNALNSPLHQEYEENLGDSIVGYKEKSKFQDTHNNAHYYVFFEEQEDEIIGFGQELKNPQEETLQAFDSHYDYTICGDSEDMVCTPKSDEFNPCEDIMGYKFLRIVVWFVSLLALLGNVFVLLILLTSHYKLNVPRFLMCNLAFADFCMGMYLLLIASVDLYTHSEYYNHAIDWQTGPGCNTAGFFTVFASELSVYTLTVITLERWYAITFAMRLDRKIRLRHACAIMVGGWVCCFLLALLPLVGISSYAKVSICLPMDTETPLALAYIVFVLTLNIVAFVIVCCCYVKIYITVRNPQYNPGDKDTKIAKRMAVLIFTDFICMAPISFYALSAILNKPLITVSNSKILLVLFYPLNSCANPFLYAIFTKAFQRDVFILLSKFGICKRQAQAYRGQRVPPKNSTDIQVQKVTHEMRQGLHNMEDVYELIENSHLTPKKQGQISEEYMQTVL
How it was run: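 Inhibition of TSH-stimulated cAMP accumulation was quantified by homogeneous time-resolved FRET in TSHR-transfected HEK293 cells. Agonist: TSH, 4 nM final (EC80).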

[33] = target: Galactokinase (Homo sapiens) (UniProt P51570); assay: qHTS Validation Assay for Inhibitors of Human Galactokinase (GALK) (AID 493189); also: 0% is about no effect
How it was run: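 Enzyme activity is inferred from ATP consumption: human GALK phosphorylates galactose (100 uM) using 35 uM ATP for 1 h at room temperature, and luciferase-based Kinase-Glo Plus reports unconsumed ATP.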

[34] = Validation screen for small molecules that induce DNA re-replication in SW480 colon adenocarcinoma cells (AID 504364); also: 0% is about no effect
How it was run: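 250 cells/well; compound pinned in; 48 hr, 37 C, 5% CO2; Hoechst added, 40 min; nuclear fluorescence imaged, 405 ex / 500-530 em; re-replication scored as increase in high-intensity nuclei.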

[35] = target: Voltage-gated inwardly rectifying potassium channel KCNH2 (Homo sapiens) (UniProt Q12809); assay: qHTS Assay for Small Molecule Inhibitors of the Human hERG Channel Activity (AID 588834);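 also: top concentration of the series differs between compounds; % is scaled to controls: 0 for no effect and ±100 for the full control effect; lower thallium flux fluorescence means stronger hERG block; nearly all actives have a fitted effect of over 50% in size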
How it was run: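 Blockade is seen as reduced FluxOR thallium-flux fluorescence in U2OS cells expressing hERG from a BacMam construct, in Opti-MEM with 2% FCS. Concentration-response data fitted to the Hill equation for AC50.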

[36] = tested on: Zika virus NS2B-NS3 protease; assay: Primary screen GU AMC qHTS for Zika virus inhibitors (AID 1347154);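 also: 0% = no-inhibitor control and -100% = no-enzyme control; nearly all actives have a fitted effect of over 70% in size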
How it was run: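 Unlinked Zika NS2B hydrophilic domain/NS3 protease domain noncovalent complex (25 nM final) in 10 mM Tris-HCl pH 8.0, 0.01% Tween 20, with AMC peptide substrate. Fluorescence (ex 340, em 450 nm) change over 15 min, room temperature; percent inhibition fitted to 4-parameter Hill equation.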

[37] = Primary qHTS for small molecule stabilizers of the endoplasmic reticulum resident proteome: Secreted ER Calcium Modulated Protein (SERCaMP) assay (AID 1508630); also: % is scaled to controls: 0 for no effect and ±100 for the full control effect
How it was run: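 GLuc-SERCaMP-expressing SH-SY5Y cells, pretreated 16 h with compound, are challenged with thapsigargin to empty ER calcium stores; after 4 h, coelenterazine is added directly to the medium and luminescence is imaged.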

COc1ccccc1NC(=O)Nc1nc(-c2cccnc2)nc2ccccc12
active: Potency [2] 2.51 µM
-29%: max response ([18]; measured here: lipid channel max response)
-30.6%: max response ([18]; measured here: cell count channel max response)
inactive: activity change, negative = inhibition [1] 12.1% | activity change, negative = inhibition [3] 4.7% | activity, negative = inhibition [4] 4.21% | Potency [5] > 46 µM | Potency [6] > 46 µM | Potency [7] | Potency [8] | outcome [9] | Potency [10] | Potency [11] | Potency [12] | Potency [13] | Potency [14] | outcome [15] | outcome [16] | outcome [17] | activity change, negative = inhibition ([18]; at 57.5 µM (top of the series)) -0.716% | Potency [19] | Potency [20] | Potency [21] | Potency [22] | Potency [23] | Potency [24] | Potency [25] | outcome [26] | Potency [27] | Potency [28] | Potency [29] | Potency [30] | outcome [31] | outcome [32] | outcome [33] | outcome [34] | Potency [35] | Potency [36] | Potency [37]
